The list is not random: actives were taken first. Their share in the collection is about 27%.
sEH inhibitor – soluble epoxide hydrolase (human) inhibition | P34913 | recombinant human sEH enzymatic activity assay | inhibition, % at 2 µM | actives 0.34% (n = 91,000) | AID 707; in the data active = inhibition above about 80%
Target sequence (P34913 whole entry, looked up): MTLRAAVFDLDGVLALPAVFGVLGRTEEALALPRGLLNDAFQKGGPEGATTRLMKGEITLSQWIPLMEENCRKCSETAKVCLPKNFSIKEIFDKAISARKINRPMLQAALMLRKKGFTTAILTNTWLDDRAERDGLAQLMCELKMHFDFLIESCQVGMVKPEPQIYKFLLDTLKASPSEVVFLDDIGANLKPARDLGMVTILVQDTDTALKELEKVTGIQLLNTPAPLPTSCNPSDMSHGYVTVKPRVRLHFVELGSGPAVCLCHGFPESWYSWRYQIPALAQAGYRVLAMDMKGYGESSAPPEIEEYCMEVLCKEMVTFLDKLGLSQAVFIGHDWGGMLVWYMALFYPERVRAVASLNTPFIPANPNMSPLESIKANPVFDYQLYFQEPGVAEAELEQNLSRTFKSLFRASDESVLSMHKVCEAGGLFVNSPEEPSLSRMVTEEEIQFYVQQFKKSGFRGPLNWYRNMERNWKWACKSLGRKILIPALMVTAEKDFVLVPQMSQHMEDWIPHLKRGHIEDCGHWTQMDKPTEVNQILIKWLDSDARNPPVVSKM
CYP2C9 act – activators of human CYP2C9; actives 1.4% (n = 96,000); recombinant CYP2C9, luciferin-H conversion, luminescence; active compounds read high; factor 1 = untreated enzyme, 0 = blocked; activation factor at 5 µM;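 active = activation factor of 2 or more for CYP2C9 at a 5 µM dose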;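 also: 0 = sulfaphenazole-blocked wells and 1 = vehicle-only wells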
CYP2C19 activ – increases human CYP2C19 enzyme activity; activation factor at 5 µM; 96,000 tested, under 10 active; recombinant CYP2C19, luciferin-H EGE luminescence; active compounds read high; 0 = fully inhibited enzyme, 1 = untreated enzyme; P33261;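 active = activation factor of at least 2 at 5 µM in the primary screen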;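 also: 0 = wells with 2.5 mM tranylcypromine and 1 = vehicle-only wells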
CYP2C9 inh – inhibitors of human CYP2C9; P11712; CYP2C9 Supersomes, luciferin-H conversion, luminescence; inhibition, % at 5 µM; actives 20% (n = 96,000);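 active = blocking of liver enzyme CYP2C9 beyond about 50% at 5 µM, limit read from the data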
sEH act – soluble epoxide hydrolase (human) activation. AID 717. activation, % at 2 µM. actives 0.04% (n = 91,000). purified human sEH enzymatic activity, activator screen; in the data active = activation above about 37%
CYP2C19 inhib – human CYP2C19 inhibition; P33261; actives 21% (n = 96,000); AID 778; inhibition, % at 5 µM; CYP2C19 Supersomes, luciferin-H EGE luminescence, 30 min;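 active = CYP2C19 inhibition above a set limit at 5 µM in the primary screen, cut at about 50% in these data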;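 also: plate controls were negative control wells for no effect and 2.5 mM tranylcypromine positive control for full effect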
Numbers without * were called inactive; / = not tested or not shown; ! = not confirmed by another sample.

SMILES | sEH inhibitor | CYP2C9 act | CYP2C19 activ | CYP2C9 inh | sEH act | CYP2C19 inhib
Cc1cccn2cc(-c3ccc(S(=O)(=O)N4CCOCC4)cc3)nc12 | / | 1.1 | 0.9 | -8 | / | 12
COc1ccc(/C=c2/sc3n(c2=O)C(c2ccccc2OC)C2=C(N=3)c3ccccc3CC2)cc1O (stereo unspecified) | -18 | 0.7 | 1 | 33 | 16 | -1
Cc1cc(C)c(C(=O)COc2cccnc2[N+](=O)[O-])cc1C | 3 | 0.8 | 0.4 | 17 | -1 | 63*
Cc1ccc(NC(=O)c2c(C(F)(F)F)nn(C)c2SCc2ccc(Cl)cc2)cc1C | / | 0 | 0.4 | 100* | / | 65*
O=C(c1ccco1)N1CCC(c2nc(-c3ccccc3Cl)no2)CC1 | 7 | 0.4 | 0.5 | 57* | -3 | 50
COC(=O)C1CC(=O)N(CCc2c[nH]c3ccccc23)C1 (stereo unspecified) | -3 | 0.7 | 0 | 34 | 3 | 97*
CCCc1[nH][nH]c(=O)c1C(c1ccccc1)C(C#N)C#N (stereo unspecified) | 13 | 0.4 | 0.4 | 62* | -13 | 58*
CN1CCn2c1nc(N1CCCCC1)nc2=O | -11 | 0.9 | 1.1 | 9 | 10 | -15
CS(=O)(=O)N(Cc1ccc(C(=O)NC2CCCCC2O)cc1)c1ccccc1 (stereo unspecified) | 9 | 1 | 1.1 | 4 | -9 | -5
CN1CCc2c(sc3ncn4nc(-c5ccccc5O)nc4c23)C1 | -12 | 0.6 | 0.8 | 36 | 10 | 20
Cc1cccc(C(=O)N2CCN(c3ccc([N+](=O)[O-])c(N4CCOCC4)c3)CC2)c1 | -2 | 0.5 | 1 | 54* | 0 | 3
Cc1nccn1-c1ccc(C(F)(F)F)cc1NC=O | -9 | 0.9 | 1 | 7 | 8 | 5
O=S(=O)(c1ccc(F)cc1)N1CCN(c2nc(-c3ccc(F)cc3)cs2)CC1 | -14 | 1.1 | 1.1 | -6 | 13 | -6
Cn1c(SCC(=O)NCc2ccc3c(c2)OCO3)nnc1-c1cc2ccccc2cc1O | 7 | / | / | / | -6 | /
CC(C)(C)N1CC(c2nc3ccccc3n2CCOc2ccccc2)CC1=O (stereo unspecified) | 7 | 0.2 | 0.4 | 83* | -4 | 62*
Cc1ccc(-c2nnn(CC(=O)N(CC(=O)NC3CCCCC3)c3cnc4ccccc4c3)n2)o1 | 2 | / | / | / | -2 | /
CC(=O)OC1CCC(OC(C)=O)c2c1n([O-])c(C)c(C)[n+]2=O (stereo unspecified) | -18 | 1 | 0.9 | -2 | 15 | 8
Cn1c(=O)oc2ccc(C(=O)CSc3nnnn3-c3ccccc3)cc21 | -10 | 0.9 | 0.9 | 5 | 11 | 13
CC(C)C(NC(=O)C1CCCCC1)C(=O)Nc1ccncc1 (stereo unspecified) | / | 0.1 | 0 | 92* | / | 96*
CCc1ccc(NC(=O)CSc2nc3cc(C(=O)OC)ccc3c(=O)n2CC2CCCO2)cc1 (stereo unspecified) | -7 | 0.5 | 0.8 | 46 | 10 | 20
CCOc1cc(C2Nc3ccccc3C(=O)N2c2ccccc2OC)ccc1O (stereo unspecified) | -4 | 0.5 | 0.8 | 52* | 6 | 21
Cc1ccccc1C(=O)NC(=S)Nc1ccccc1C(F)(F)F | -9 | 1.1 | 0.9 | -8 | 7 | 8
O=C(CS(=O)CC(=O)N(CC(=O)NC1CCCC1)C1CCCC1)Nc1ccc(F)cc1 (stereo unspecified) | -1 | 1 | 1.1 | 0 | 1 | -14
Cc1ccc(NC(=O)c2ccc(CSc3nnnn3C)cc2)cc1 | 26 | 0.8 | 0.8 | 21 | -24 | 16
CN(Cc1ccccc1)S(=O)(=O)c1ccc(NC(=O)C2CCCO2)cc1 (stereo unspecified) | / | 0.5 | 0.9 | 55* | / | 12
SMILES | sEH inhibitor | CYP2C9 act | CYP2C19 activ | CYP2C9 inh | sEH act | CYP2C19 inhib
CC1=C(C(=O)Nc2ccccc2)C(c2ccco2)C(C#N)=C(SCc2ccccc2)N1 (stereo unspecified) | -3 | 0 | 0 | 96* | 4 | 97*
Cc1nn(CC(=O)Nc2ccccn2)c(C)c1[N+](=O)[O-] | -12 | 1 | 0.9 | -4 | 12 | 9
CC1CN(C(=O)c2cc3c(=O)n4ccccc4nc3s2)CC(C)O1 (stereo unspecified) | / | 0.8 | 0.9 | 17 | / | 8
Cc1cc2cc(C(c3nnnn3C3CCCC3)N(Cc3cccnc3)Cc3ccco3)c(=O)[nH]c2cc1C (stereo unspecified) | 12 | 0.4 | 0.4 | 60* | -14 | 60*
CCOC(=O)c1ccc(NS(=O)(=O)c2ccc3[nH]c(=O)[nH]c3c2)cc1 | 1 | 0.2 | 0.7 | 75* | 3 | 29
CC(C)(C)NC(=O)C(c1ccccn1)N(C(=O)c1ccc2c(c1)OCCO2)C1CCCC1 (stereo unspecified) | 4 | 0.7 | 0.9 | 27 | -4 | 11
Cc1ccc(S(=O)(=O)/N=C(\CSC(N)=O)Nc2ccccc2)cc1 | -6 | 1.9 | 0.8 | -87 | 7 | 21
O=c1[nH]c(CSc2nc3ccccc3o2)nc2c1cnn2-c1ccccc1 | / | 0.3 | 0.2 | 68* | / | 78*
Nc1ccc2oc(=O)c3ccccc3c2c1 | 5 | 0.8 | 0.4 | 24 | -5 | 59*
O=C(c1ccco1)N1CCN(C(c2ccccc2Cl)c2nnnn2Cc2cccs2)CC1 (stereo unspecified) | -14 | 0.1 | 0.1 | 92* | 14 | 89*
CCN(CCCNC(=O)CCc1nc(-c2ccc(C)cc2)no1)c1cccc(C)c1 | 34 | 0.5 | 0.7 | 52* | -33 | 34
Cc1cccc2cc(CN(Cc3ccco3)C(c3nnnn3CCc3ccccc3)C(C)C)c(=O)[nH]c12 (stereo unspecified) | / | 0.2 | 0.2 | 83* | / | 78*
CCOC(=O)c1ccccc1NC(=O)CSc1nc2ccccc2n1CC(=O)N1CCCC1 | 2 | 0.1 | 0.2 | 87* | 1 | 82*
COc1ccc2c(c1)CC/C(=C\c1ccc(OC)c(Cn3nc(C)cc3C)c1)C2=O | 7 | 0.5 | 0.1 | 49 | -9 | 87*
CCOc1ccccc1NC1=C(Cl)C(=O)N(Cc2ccccc2)C1=O | 2 | 0.3 | 0.5 | 70* | 0 | 52*
Cc1nc2nc(C)n(-c3ccccc3)c2s1 | 1 | 1 | 1 | 2 | -2 | -1
O=C(NC(=O)N1CCN(c2ccccc2)CC1)c1ccc(Cl)cc1 | 0 | / | / | / | 1 | /
CCOC(=O)C1=C(CNCc2ccc(C)cc2)NC(=O)NC1c1cc(C)ccc1C (stereo unspecified) | -5 | 0.5 | 0.5 | 55* | 3 | 47
CCOC(=O)c1ccc(NC(=O)COc2ccccc2OC)cc1 | -8 | 0.9 | 0.7 | 11 | 7 | 32
CCOc1ccc(-n2cnnn2)cc1S(=O)(=O)NCc1ccccc1 | 3 | 1 | 0.7 | -4 | 0 | 27
COc1ccc(C2=C(CN(C)C)C(c3ccccc3)c3ccccc3O2)cc1 (stereo unspecified) | 5 | 0.2 | 0.3 | 77*! | -2 | 68*!
CC(C)(C)c1ccc(S(=O)(=O)N2CCCCC2C(=O)NCc2ccccn2)cc1 (stereo unspecified) | / | 1.2 | 0.4 | -22 | / | 63*
CC1CCc2nc(NCCO)nc(C(F)(F)F)c2C1 (stereo unspecified) | -8 | 1 | 1 | 0 | 6 | 2
O=C(C(Sc1ccccc1)c1ccccc1)N1CCN(c2ccccc2F)CC1 (stereo unspecified) | -6 | 0.2 | 0.1 | 76* | 6 | 86*
CCOC(=O)Cn1nc(C)n(-c2ccc(C)cc2)c1=O | 3 | 1 | 1.1 | -2 | 0 | -7
Cc1cc2oc(=O)cc(CSc3nc(N)cc(N)n3)c2cc1C | 4 | 1.4 | 0.9 | -44 | -2 | 7

Screening data as filed in PubChem BioAssay.
